Source: PubChem BioAssay AID1159580 (chemical genetic matrix, 2015)
Values joined by “and” are separate entries in the source; they are usually repeats but may differ in a detail not shown here. Equal entries are not always repeated. Out of some 5,500 compounds screened, about 2,000 (36%) were called active. Another 18% or so got no clear call; they are omitted. No stated cut-off is given here; in the data, active means normalized growth mostly below about 0.91 (no sharp cut-off); inconclusive means no clear call, values can overlap the other calls; inactive means mostly above about 0.92. This is one part of the list.

Assay: chemical genetic growth profiling, strain panel (AID 1159580);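 further: tested at 20 µM; growth read once vehicle control cultures reached saturation at 30 °C; 1 = growth at the plate median or of vehicle wells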
Conditions: S. cerevisiae deletion strains, growth OD

CCOC(=O)CCCCCCCCCCCCC1C=CCC1 (centres undefined)
normalized growth (locus YAL013W, strain DEP1, stronger effect = lower value): 0.054 (active) | normalized growth (locus YAL021C, strain ccr4, stronger effect = lower value): 1.01 (inactive) | normalized growth (locus YAL026C, strain drs2, stronger effect = lower value): 1 (inactive) | normalized growth (locus YAL030W, strain snc1, stronger effect = lower value): 0.982 (inactive) | normalized growth (locus YBL061C, strain skt5, stronger effect = lower value): 0.977 (inactive) | normalized growth (locus YBR009C, strain hhf1, stronger effect = lower value): 0.922 (inactive) | normalized growth (locus YBR021W, strain FUR4, stronger effect = lower value): 0.0914 (active) | normalized growth (locus YBR023C, strain chs3, stronger effect = lower value): 0.979 (inactive) | normalized growth (locus YBR171W, strain sec66, stronger effect = lower value): 0.973 (inactive) | normalized growth (locus YBR229C, strain ROT2, stronger effect = lower value): 0.0494 (active) | normalized growth (locus YBR231C, strain swc5, stronger effect = lower value): 0.978 (inactive) | normalized growth (locus YBR279W, strain paf1, stronger effect = lower value): 0.981 (inactive) | normalized growth (locus YCL011C, strain gbp2, stronger effect = lower value): 0.967 (inactive) | normalized growth (locus YCL016C, strain dcc1, stronger effect = lower value): 0.981 (inactive) | normalized growth (locus YCL029C, strain bik1, stronger effect = lower value): 0.067 (active) | normalized growth (locus YCL061C, strain MRC1, stronger effect = lower value): 0.983 (inactive) | normalized growth (locus YCL069W, strain vba3, stronger effect = lower value): 0.981 (inactive) | normalized growth (locus YCR088W, strain abp1, stronger effect = lower value): 0.983 (inactive) | normalized growth (locus YDL005C, strain med2, stronger effect = lower value): 0.974 (inactive) | normalized growth (locus YDL035C, strain GPR1, stronger effect = lower value): 0.0527 (active) | normalized growth (locus YDL040C, strain nat1, stronger effect = lower value): 0.974 (inactive) | normalized growth (locus YDL074C, strain BRE1, stronger effect = lower value): 0.0833 (active) | normalized growth (locus YDL101C, strain DUN1, stronger effect = lower value): 0.0581 (active) | normalized growth (locus YDL134C, strain PPH21, stronger effect = lower value): 0.0502 (active) | normalized growth (locus YDL185W, strain tfp1, stronger effect = lower value): 0.499 (active) | normalized growth (locus YDL192W, strain arf1, stronger effect = lower value): 0.0606 (active) | normalized growth (locus YDR001C, strain nth1, stronger effect = lower value): 0.994 (inactive) | normalized growth (locus YDR069C, strain doa4, stronger effect = lower value): 0.958 (inactive) | normalized growth (locus YDR101C, strain arx1, stronger effect = lower value): 0.0619 (active) | normalized growth (locus YDR137W, strain rgp1, stronger effect = lower value): 0.979 (inactive) | normalized growth (locus YDR159W, strain sac3, stronger effect = lower value): 0.978 (inactive) | normalized growth (locus YDR162C, strain NBP2, stronger effect = lower value): 0.0522 (active) | normalized growth (locus YDR195W, strain ref2): 1.06 (inactive) | normalized growth (locus YDR297W, strain sur2, stronger effect = lower value): 0.984 (inactive) | normalized growth (locus YDR318W, strain mcm21, stronger effect = lower value): 0.0614 (active) | normalized growth (locus YDR334W, strain swr1, stronger effect = lower value): 0.976 (inactive) | normalized growth (locus YDR335W, strain msn5, stronger effect = lower value): 1 (inactive) | normalized growth (locus YDR388W, stronger effect = lower value): 0.0583 (active) | normalized growth (locus YDR392W, strain spt3, stronger effect = lower value): 0.497 (active) | normalized growth (locus YDR502C, strain sam2, stronger effect = lower value): 0.0641 (active) | normalized growth (locus YEL003W, strain gim4, stronger effect = lower value): 0.969 (inactive) | normalized growth (locus YEL037C, strain rad23, stronger effect = lower value): 0.989 (inactive) | normalized growth (locus YEL061C, strain CIN8 (second series), stronger effect = lower value): 0.978 (inactive) | normalized growth (locus YEL061C, strain CIN8, stronger effect = lower value): 0.054 (active) | normalized growth (locus YER015W, strain faa2, stronger effect = lower value): 0.982 (inactive) | normalized growth (locus YER016W, strain bim1, stronger effect = lower value): 0.978 (inactive) | normalized growth (locus YER110C, stronger effect = lower value): 0.0827 (active) | normalized growth (locus YER111C, strain swi4, stronger effect = lower value): 0.958 (inactive) | normalized growth (locus YER155C, strain BEM2 (second series), stronger effect = lower value): 0.594 (active) | normalized growth (locus YER155C, strain BEM2, stronger effect = lower value): 0.0734 (active) | normalized growth (locus YER167W, strain BCK2, stronger effect = lower value): 0.0529 (active) | normalized growth (locus YFR010W, strain ubp6, stronger effect = lower value): 0.969 (inactive) | normalized growth (locus YGL078C, strain dbp3, stronger effect = lower value): 0.688 (active) | normalized growth (locus YGL086W, strain mad1, stronger effect = lower value): 0.0537 (active) | normalized growth (locus YGL167C, strain pmr1, stronger effect = lower value): 0.972 (inactive) | normalized growth (locus YGL173C, strain kem1, stronger effect = lower value): 0.96 (inactive) | normalized growth (locus YGL227W, strain vid30, stronger effect = lower value): 0.962 (inactive) | normalized growth (locus YGL240W, strain doc1, stronger effect = lower value): 0.972 (inactive) | normalized growth (locus YGL248W, strain PDE1, stronger effect = lower value): 0.0488 (active) | normalized growth (locus YGL253W, strain hxk2, stronger effect = lower value): 0.998 (inactive) | normalized growth (locus YGR078C, strain PAC10, stronger effect = lower value): 0.053 (active) | normalized growth (locus YGR135W, strain pre9, stronger effect = lower value): 0.06 (active) | normalized growth (locus YGR252W, strain gcn5, stronger effect = lower value): 0.11 (active) | normalized growth (locus YHR013C, strain ard1, stronger effect = lower value): 0.815 (active) | normalized growth (locus YHR027C, strain rpn1, stronger effect = lower value): 0.984 (inactive) | normalized growth (locus YHR030C, strain SLT2, stronger effect = lower value): 0.0494 (active) and 0.992 (inactive) | normalized growth (locus YHR079C, strain IRE1 (second series), stronger effect = lower value): 0.0604 (active) | normalized growth (locus YHR079C, strain IRE1, stronger effect = lower value): 0.983 (inactive) | normalized growth (locus YHR094C, strain hxt1, stronger effect = lower value): 0.0651 (active) | normalized growth (locus YHR129C, strain ARP1, stronger effect = lower value): 0.0559 (active) | normalized growth (locus YHR142W, strain chs7, stronger effect = lower value): 0.975 (inactive) | normalized growth (locus YHR200W, strain rpn10, stronger effect = lower value): 0.0588 (active) | normalized growth (locus YIL066C, strain RNR3, stronger effect = lower value): 0.0493 (active) | normalized growth (locus YIL073C, strain SPO22, stronger effect = lower value): 0.148 (active) | normalized growth (locus YIL125W, strain kgd1, stronger effect = lower value): 0.773 (active) | normalized growth (locus YIR030C, strain dcg1, stronger effect = lower value): 0.0637 (active) | normalized growth (locus YJL092W, strain hpr5, stronger effect = lower value): 0.994 (inactive) | normalized growth (locus YJL095W, strain BCK1 (second series), stronger effect = lower value): 0.969 (inactive) | normalized growth (locus YJL095W, strain BCK1, stronger effect = lower value): 0.0599 (active) and 0.989 (inactive) | normalized growth (locus YJL115W, strain asf1, stronger effect = lower value): 0.99 (inactive) | normalized growth (locus YJL129C, strain trk1, stronger effect = lower value): 0.91 (inactive) | normalized growth (locus YJL134W, strain LCB3, stronger effect = lower value): 0.0504 (active) | normalized growth (locus YJL154C, strain vps35, stronger effect = lower value): 0.997 (inactive) | normalized growth (locus YJL164C, strain tpk1, stronger effect = lower value): 0.952 (inactive) | normalized growth (locus YJL166W, strain qcr8, stronger effect = lower value): 0.942 (inactive) | normalized growth (locus YJL168C, strain set2, stronger effect = lower value): 0.0586 (active) | normalized growth (locus YJL187C, strain SWE1 (second series), stronger effect = lower value): 0.0498 (active) | normalized growth (locus YJL187C, strain SWE1, stronger effect = lower value): 0.98 (inactive) | normalized growth (locus YJR043C, strain POL32, stronger effect = lower value): 0.0731 (active)
